Measured values taken from PubChem BioAssay (EPA / NIEHS).
Activity calls are given as the source filed them. How the source made its calls: active means hit-call score of the fitted dose curve at least 0.9, where 1 is the maximum; inactive means score below 0.9.

Columns and labels:
[1] = target: Bile acid receptor (Homo sapiens) (UniProt Q96RI1); experiment: ATG_IR1_CIS: Attagene CIS-FACTORIAL HepG2 Assay for human Nuclear Receptor Subfamily 1 Group H Member 4 (NR1H4), IR1 submotif (AID 2282946); details: IR1 reporter transcription, actives raise or lower the signal
Method in brief: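 Readout: reporter transcript levels by RT-PCR with fluorescent capillary electrophoresis, from HepG2 cells transiently transfected with multiplexed cis-regulated reporters and dosed 24 h. Gain- or loss-of-signal fitted versus DMSO negative control.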

[2] = ATG_GRE_CIS: Attagene CIS-FACTORIAL HepG2 Assay for human Glucocorticoid Response Elements (GRE) (AID 2282947); details: HepG2 GRE cis-reporter, Attagene multiplex mRNA; actives raise or lower the signal
Method in brief: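 Cells (HepG2) bearing transfected cis-promoter reporter transcription units were treated with chemical for 24 hours. Reporter mRNA was measured via RT-PCR with capillary electrophoresis, and activity was fitted in both directions relative to DMSO.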

[3] = ATG_ISRE_CIS: Attagene CIS-FACTORIAL HepG2 Assay for human Interferon Regulatory Factor 1 (IRF1) binding to an Interferon-Stimulated Response Element (ISRE) (AID 2282948); details: HepG2 ISRE cis-reporter (Attagene), mRNA transcription readout; actives raise or lower the signal
Method in brief: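 Endogenous transcription factor activity read as reporter transcript abundance via RT-PCR and capillary electrophoresis. HepG2 cells transiently transfected, 24 h chemical exposure. Gain or loss fitted against DMSO baseline.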

[4] = ATG_M_06_CIS: Attagene CIS-FACTORIAL HepG2 Assay for M06 Transcription Factor (Internal Marker) (AID 2282950); details: HepG2 Attagene CIS-FACTORIAL M06 internal marker reporter; actives raise or lower the signal
Method in brief: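 Fluorescence-labelled RT-PCR products from cis-promoter reporter units, cut with HpaI and resolved by capillary electrophoresis, give the signal. Cells are human HepG2, dosed for 24 h. Serves as background control, fitted relative to DMSO.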

[5] = target: Hypoxia-inducible factor 1-alpha (Homo sapiens) (UniProt Q16665); experiment: ATG_HIF1a_CIS: Attagene CIS-FACTORIAL HepG2 Assay for human Hypoxia Inducible Factor 1 (HIF1A) (AID 2282951); details: HepG2 Attagene cis-factorial HIF1a reporter transcription; actives raise or lower the signal
Method in brief: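 RT-PCR/capillary electrophoresis fluorescence readout of reporter transcripts from endogenous-TF-driven cis elements in transfected HepG2 cells, 24 h exposure; activity fitted in both directions against DMSO controls.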

[6] = target: Hepatocyte nuclear factor 6 (Homo sapiens) (UniProt Q9UBC0); experiment: ATG_HNF6_CIS: Attagene CIS-FACTORIAL HepG2 Assay for human Hepatocyte Nuclear Factor 6 (HNF6) (AID 2282952); details: HepG2 Attagene cis-factorial HNF6 reporter transcription; actives raise or lower the signal
Method in brief: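 Endogenous factor activity read in transiently transfected HepG2 via promoter-regulated reporter transcripts. RNA harvested 24 h post-dosing, reverse-transcribed, PCR-amplified, FAM-labelled, HpaI-digested and resolved by capillary electrophoresis; fitted in both directions against DMSO.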

[7] = ATG_PBREM_CIS: Attagene CIS-FACTORIAL HepG2 Assay for human Phenobarbital-responsive Enhancer Module (PBREM) (AID 2282955); details: HepG2 PBREM cis-reporter, Attagene multiplexed transcription; actives raise or lower the signal
Method in brief: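 Reporter mRNA read by RT-PCR, 6-FAM primer extension, HpaI digestion and capillary electrophoresis. Transfected HepG2 cells, 24 h compound exposure. Gain or loss of signal fitted bidirectionally relative to DMSO baseline.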

[8] = target: Paired box protein Pax-6 (Homo sapiens) (UniProt P26367); experiment: ATG_Pax6_CIS: Attagene CIS-FACTORIAL HepG2 Assay for human Paired Box 6 (PAX6) (AID 2282956); details: HepG2 CIS-FACTORIAL PAX6 reporter transcription, RNA readout; actives raise or lower the signal
Method in brief: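 Read-out is reporter transcript level, measured by RT-PCR with fluorescent primer extension and capillary electrophoresis after 24 h dosing of transfected HepG2 cells. Activity in either direction fitted relative to DMSO control.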

[9] = ATG_PXRE_CIS: Attagene CIS-FACTORIAL HepG2 Assay for human Pregnane X Receptor Element (PXRE) (AID 2282957); details: HepG2 Attagene CIS-FACTORIAL PXRE reporter, mRNA; actives raise or lower the signal
Method in brief: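 Reporter transcripts under endogenous PXR-responsive cis-regulation quantified from total RNA of transfected HepG2 cells 24 h post-dosing, via RT-PCR with fluorescent primer extension and capillary electrophoresis. Gain or loss of signal fitted against DMSO baseline.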

[10] = ATG_PPRE_CIS: Attagene CIS-FACTORIAL HepG2 Assay for human Peroxisome Proliferator-activated Response Element (PPRE) (AID 2282958); details: HepG2 PPRE cis-element reporter, Attagene transcription factor profiling; actives raise or lower the signal
Method in brief: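 Read-out: fluorescent reporter mRNA fragments resolved by capillary electrophoresis after RT-PCR. HepG2 cells carried transiently transfected PPRE-driven cis reporter constructs and were dosed for 24 h; gain or loss of signal fitted relative to DMSO.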

[11] = ATG_RORE_CIS: Attagene CIS-FACTORIAL HepG2 Assay for human RAR-related Orphan Receptor Element (RORE) (AID 2282959); details: HepG2 Attagene cis-factorial RORE reporter, mRNA; actives raise or lower the signal
Method in brief: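 Readout: fluorescent reporter mRNA by RT-PCR plus capillary electrophoresis, 24 h after dosing transfected HepG2 cells. Endogenous transcription factor activity on a cis promoter element is measured. Gain or loss of signal fitted against DMSO.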

[12] = target: Transcription factor Sp1 (Homo sapiens) (UniProt P08047); experiment: ATG_Sp1_CIS: Attagene CIS-FACTORIAL HepG2 Assay for human Specificity Protein 1 (Sp1) (AID 2282961); details: HepG2 Sp1 cis-reporter transcription, actives raise or lower the signal
Method in brief: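 Read-out: fluorescence of 6-FAM-labeled, HpaI-digested RT-PCR products separated by capillary electrophoresis. HepG2 cells carried transfected cis-element reporter units and were exposed to chemicals for 24 h; gain or loss of signal fitted relative to DMSO.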

[13] = ATG_SREBP_CIS: Attagene CIS-FACTORIAL HepG2 Assay for human Sterol Regulatory Element Binding (SREBP) (AID 2282962); details: HepG2 Attagene cis-factorial SREBP reporter, mRNA; actives raise or lower the signal
Method in brief: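 Endogenous SREBP activity read as cis-element-driven reporter transcript in transiently transfected HepG2, 24 h post-dosing; quantified via RT-PCR plus capillary electrophoresis of fluorescent fragments. Gain or loss of signal fitted relative to DMSO baseline.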

[14] = target: Signal transducer and activator of transcription 3 (Homo sapiens) (UniProt P40763); experiment: ATG_STAT3_CIS: Attagene CIS-FACTORIAL HepG2 Assay for human Signal Transducer and Activator of Transcription 3 (STAT3) (AID 2282963); details: HepG2, Attagene cis-factorial STAT3 reporter transcription; actives raise or lower the signal
Method in brief: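 HepG2, MRTU-transfected, 24 h dosing. RNA → RT → PCR → FAM label → HpaI → CE. Bidirectional fit vs DMSO.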

[15] = ATG_TA_CIS: Attagene CIS-FACTORIAL HepG2 Assay for human TA Basal Promoter (AID 2282964); details: HepG2 Attagene CIS-factorial TA basal promoter reporter; actives raise or lower the signal
Method in brief: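 Multiplexed mRNA reporter assay, HepG2, 24 h. Reporter cDNA amplified, 6-FAM primer-extended, HpaI-cut, CE-sized; DMSO = negative control and baseline.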

[16] = ATG_M_32_CIS: Attagene CIS-FACTORIAL HepG2 Assay for M32 Transcription Factor (Internal Marker) (AID 2282949); details: HepG2 Attagene cis-factorial M32 reporter, mRNA; actives raise or lower the signal;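 further: background control marker of the multiplexed CIS panel rather than a real target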
Method in brief: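 HepG2 human liver cells transiently transfected with cis-promoter-driven multiple reporter transcription units, dosed 24 h. Reporter mRNA quantified by RT-PCR, FAM-labelled primer extension, HpaI digest and capillary electrophoresis; bidirectional fit versus DMSO baseline.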

[17] = ATG_Sox_CIS: Attagene CIS-FACTORIAL HepG2 Assay for human SRY-box transcription factor (SOX) (AID 2282960); details: HepG2 Attagene cis-factorial SOX reporter, mRNA; actives raise or lower the signal
Method in brief: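 Read-out: fluorescent RT-PCR products of SOX1-linked reporter transcripts resolved by capillary electrophoresis, fitted bidirectionally against DMSO. Transiently transfected HepG2 cells, 24 h after chemical exposure, endogenous transcription factor activity.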

[18] = ATG_TCF_b_cat_CIS: Attagene CIS-FACTORIAL HepG2 Assay for human T-Cell-Factor with beta-catenin (TCF/b-cat) (AID 2282965); details: HepG2 TCF/beta-catenin cis-reporter transcription, actives raise or lower the signal
Method in brief: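 In this cis-format system, transfected HepG2 cells report endogenous transcription factor activity. Readout after 24 h exposure is reporter transcript abundance from RT-PCR and capillary electrophoresis, analysed for gain or loss of signal versus DMSO.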

[19] = target: Heat shock factor protein 1 (Homo sapiens) (UniProt Q00613); experiment: ATG_HSE_CIS: Attagene CIS-FACTORIAL HepG2 Assay for human Heat Shock Transcription Factor 1 (HSE) (AID 2282953); details: HepG2 HSE cis-reporter, Attagene RNA transcription; actives raise or lower the signal
Method in brief: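 After a 24 h incubation with test chemical, transfected HepG2 cells were harvested for RNA; reporter transcripts were measured by RT-PCR and capillary electrophoresis. Values reflect gain or loss of signal relative to DMSO.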

[20] = ATG_MRE_CIS: Attagene CIS-FACTORIAL HepG2 Assay for human Metal Responsive Element (MRE) (AID 2282954); details: HepG2 MRE cis-reporter transcription, Attagene multiplex; actives raise or lower the signal
Method in brief: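 Cells were transfected with cis-promoter reporter transcription units, then dosed for 24 h. RNA was reverse-transcribed, amplified, fluorescently labelled and resolved by capillary electrophoresis, and activity was fitted in both directions relative to DMSO.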

Measured: AC50

Bile acid receptor (Homo sapiens), sequence (Q96RI1 whole entry, looked up): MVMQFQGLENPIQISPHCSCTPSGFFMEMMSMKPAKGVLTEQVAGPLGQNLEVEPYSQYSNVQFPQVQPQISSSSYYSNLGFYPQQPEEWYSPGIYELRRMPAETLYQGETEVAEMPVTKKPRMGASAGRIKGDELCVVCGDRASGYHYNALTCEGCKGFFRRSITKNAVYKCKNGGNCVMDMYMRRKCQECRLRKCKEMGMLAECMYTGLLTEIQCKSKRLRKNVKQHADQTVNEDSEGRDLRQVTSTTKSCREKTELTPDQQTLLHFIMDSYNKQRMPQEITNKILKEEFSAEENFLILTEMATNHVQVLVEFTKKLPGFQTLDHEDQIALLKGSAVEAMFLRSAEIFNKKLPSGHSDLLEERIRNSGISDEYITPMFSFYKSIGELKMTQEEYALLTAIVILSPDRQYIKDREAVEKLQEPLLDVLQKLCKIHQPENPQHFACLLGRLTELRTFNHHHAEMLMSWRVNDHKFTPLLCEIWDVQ
Heat shock factor protein 1 (Homo sapiens), sequence (Q00613 whole entry, looked up): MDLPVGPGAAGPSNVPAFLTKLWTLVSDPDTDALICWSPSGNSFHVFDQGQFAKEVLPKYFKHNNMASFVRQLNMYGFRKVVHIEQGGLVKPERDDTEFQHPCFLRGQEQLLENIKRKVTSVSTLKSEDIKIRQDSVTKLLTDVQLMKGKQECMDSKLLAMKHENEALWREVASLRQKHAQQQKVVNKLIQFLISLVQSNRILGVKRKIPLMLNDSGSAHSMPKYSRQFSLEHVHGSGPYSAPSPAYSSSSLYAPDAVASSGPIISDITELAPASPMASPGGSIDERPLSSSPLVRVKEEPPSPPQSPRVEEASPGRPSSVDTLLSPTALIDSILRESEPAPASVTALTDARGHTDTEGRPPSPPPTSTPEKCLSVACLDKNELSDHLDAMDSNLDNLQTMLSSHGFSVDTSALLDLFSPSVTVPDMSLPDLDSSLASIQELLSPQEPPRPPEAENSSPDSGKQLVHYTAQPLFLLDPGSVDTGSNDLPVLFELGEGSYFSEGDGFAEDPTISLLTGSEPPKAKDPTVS
Transcription factor Sp1 (Homo sapiens), sequence (P08047 whole entry, looked up): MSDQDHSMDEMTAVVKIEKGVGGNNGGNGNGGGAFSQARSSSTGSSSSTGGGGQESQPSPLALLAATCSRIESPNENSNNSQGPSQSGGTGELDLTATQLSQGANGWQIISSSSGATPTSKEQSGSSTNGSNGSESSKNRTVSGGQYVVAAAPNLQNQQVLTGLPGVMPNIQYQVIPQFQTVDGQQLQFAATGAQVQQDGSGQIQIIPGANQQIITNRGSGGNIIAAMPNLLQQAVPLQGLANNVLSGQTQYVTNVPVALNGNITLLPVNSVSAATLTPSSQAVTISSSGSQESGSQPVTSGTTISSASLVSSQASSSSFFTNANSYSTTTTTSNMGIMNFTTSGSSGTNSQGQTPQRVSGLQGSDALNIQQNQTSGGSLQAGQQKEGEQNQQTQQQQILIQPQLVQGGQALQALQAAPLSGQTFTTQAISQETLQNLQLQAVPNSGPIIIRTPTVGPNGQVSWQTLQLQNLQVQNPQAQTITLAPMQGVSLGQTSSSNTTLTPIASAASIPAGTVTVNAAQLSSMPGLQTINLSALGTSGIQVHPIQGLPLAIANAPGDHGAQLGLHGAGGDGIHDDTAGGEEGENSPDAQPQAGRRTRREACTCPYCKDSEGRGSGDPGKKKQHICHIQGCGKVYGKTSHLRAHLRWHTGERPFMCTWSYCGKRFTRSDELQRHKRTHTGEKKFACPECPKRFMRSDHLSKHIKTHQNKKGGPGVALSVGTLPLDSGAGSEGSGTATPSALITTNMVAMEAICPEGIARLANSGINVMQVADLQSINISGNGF
Signal transducer and activator of transcription 3 (Homo sapiens), sequence (P40763 whole entry, looked up): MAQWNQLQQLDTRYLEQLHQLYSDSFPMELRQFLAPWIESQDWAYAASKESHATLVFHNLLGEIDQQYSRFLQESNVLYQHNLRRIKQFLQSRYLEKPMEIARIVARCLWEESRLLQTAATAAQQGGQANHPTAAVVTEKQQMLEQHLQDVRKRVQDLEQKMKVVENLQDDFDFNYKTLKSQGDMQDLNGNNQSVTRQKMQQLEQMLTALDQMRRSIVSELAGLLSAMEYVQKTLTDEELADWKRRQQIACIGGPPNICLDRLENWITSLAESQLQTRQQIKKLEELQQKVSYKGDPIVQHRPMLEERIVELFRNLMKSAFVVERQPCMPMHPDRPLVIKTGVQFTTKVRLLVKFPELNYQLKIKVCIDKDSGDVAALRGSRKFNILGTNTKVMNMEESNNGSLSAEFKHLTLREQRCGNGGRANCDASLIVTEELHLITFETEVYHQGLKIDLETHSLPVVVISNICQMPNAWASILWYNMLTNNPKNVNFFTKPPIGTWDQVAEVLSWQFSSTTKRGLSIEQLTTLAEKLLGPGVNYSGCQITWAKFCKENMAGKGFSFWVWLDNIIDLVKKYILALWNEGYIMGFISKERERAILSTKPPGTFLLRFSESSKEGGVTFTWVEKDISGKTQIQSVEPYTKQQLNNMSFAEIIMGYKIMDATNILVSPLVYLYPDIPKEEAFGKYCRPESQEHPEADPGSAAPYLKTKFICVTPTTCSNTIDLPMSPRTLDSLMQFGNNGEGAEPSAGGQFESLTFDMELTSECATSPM
Paired box protein Pax-6 (Homo sapiens), sequence (P26367 whole entry, looked up): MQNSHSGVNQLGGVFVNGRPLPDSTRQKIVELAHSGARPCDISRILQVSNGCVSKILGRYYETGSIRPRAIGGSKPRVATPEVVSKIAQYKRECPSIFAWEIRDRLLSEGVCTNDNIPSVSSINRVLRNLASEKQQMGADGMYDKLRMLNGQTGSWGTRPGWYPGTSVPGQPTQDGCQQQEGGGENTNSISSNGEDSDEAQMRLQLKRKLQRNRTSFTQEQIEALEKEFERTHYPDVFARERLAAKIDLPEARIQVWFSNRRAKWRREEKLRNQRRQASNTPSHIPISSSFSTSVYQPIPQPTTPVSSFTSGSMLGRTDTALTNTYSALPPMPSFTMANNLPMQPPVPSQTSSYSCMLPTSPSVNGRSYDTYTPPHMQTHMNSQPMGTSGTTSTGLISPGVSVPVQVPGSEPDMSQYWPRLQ
Hypoxia-inducible factor 1-alpha (Homo sapiens), sequence (Q16665 whole entry, looked up): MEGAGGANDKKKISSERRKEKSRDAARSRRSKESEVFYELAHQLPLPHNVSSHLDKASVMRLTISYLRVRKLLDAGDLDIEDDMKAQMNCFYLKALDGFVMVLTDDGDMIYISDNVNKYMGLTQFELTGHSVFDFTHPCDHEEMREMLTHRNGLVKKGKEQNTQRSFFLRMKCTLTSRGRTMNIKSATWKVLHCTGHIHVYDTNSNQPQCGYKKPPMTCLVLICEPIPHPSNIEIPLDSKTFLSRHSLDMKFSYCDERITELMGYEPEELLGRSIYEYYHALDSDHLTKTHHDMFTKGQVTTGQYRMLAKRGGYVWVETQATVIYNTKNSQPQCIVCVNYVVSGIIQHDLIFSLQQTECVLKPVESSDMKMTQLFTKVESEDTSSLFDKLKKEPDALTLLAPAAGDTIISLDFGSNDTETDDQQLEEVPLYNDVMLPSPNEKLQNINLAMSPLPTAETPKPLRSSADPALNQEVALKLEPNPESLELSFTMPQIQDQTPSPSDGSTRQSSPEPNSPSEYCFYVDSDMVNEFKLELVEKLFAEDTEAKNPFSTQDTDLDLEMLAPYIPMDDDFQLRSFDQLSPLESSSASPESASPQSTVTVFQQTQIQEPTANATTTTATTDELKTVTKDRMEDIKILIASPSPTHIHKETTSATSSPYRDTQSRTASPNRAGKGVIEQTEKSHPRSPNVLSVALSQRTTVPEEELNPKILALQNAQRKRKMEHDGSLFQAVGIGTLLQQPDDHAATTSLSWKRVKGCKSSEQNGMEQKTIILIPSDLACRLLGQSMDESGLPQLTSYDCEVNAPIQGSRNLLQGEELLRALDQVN
Hepatocyte nuclear factor 6 (Homo sapiens), sequence (Q9UBC0 whole entry, looked up): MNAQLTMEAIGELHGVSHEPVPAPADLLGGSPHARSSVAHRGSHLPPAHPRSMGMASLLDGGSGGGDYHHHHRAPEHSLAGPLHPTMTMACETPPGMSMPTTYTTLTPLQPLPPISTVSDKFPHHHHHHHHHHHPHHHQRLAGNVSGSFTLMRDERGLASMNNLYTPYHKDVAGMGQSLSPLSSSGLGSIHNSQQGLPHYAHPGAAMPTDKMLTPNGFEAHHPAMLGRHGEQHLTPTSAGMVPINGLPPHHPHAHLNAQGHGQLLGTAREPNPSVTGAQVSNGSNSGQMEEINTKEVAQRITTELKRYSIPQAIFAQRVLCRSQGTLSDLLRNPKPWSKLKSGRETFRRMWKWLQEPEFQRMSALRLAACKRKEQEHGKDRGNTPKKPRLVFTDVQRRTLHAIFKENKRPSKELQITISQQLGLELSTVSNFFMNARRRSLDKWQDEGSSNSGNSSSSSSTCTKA

O=C1CCCCCCCCCCCCCCCO1
inactive: [1] | [2] | [3] | [4] | [6] | [7] | [8] | [9] | [10] | [11] | [12] | [14] | [15]
active: [5] 122 µM | [13] 100 µM

Nc1nc2ccccc2[nH]1
inactive: [1] | [2] | [3] | [16] | [4] | [5] | [6] | [7] | [8] | [17] | [12] | [13] | [14] | [15] | [18]

CC(C)(c1cc(Br)c(OCCO)c(Br)c1)c1cc(Br)c(OCCO)c(Br)c1
active: [1] 7.14 µM | [2] 44.2 µM | [3] 7 µM | [16] 22.9 µM | [6] 42.2 µM | [19] 21.5 µM | [20] 18.4 µM | [8] 17.4 µM | [9] 0.484 µM | [13] 18 µM | [15] 15.3 µM | [18] 7.14 µM
inactive: [4] | [7] | [10] | [17] | [12] | [14]

Cn1c(=O)[nH]c2ncn(C)c2c1=O
inactive: [1] | [2] | [3] | [16] | [4] | [19] | [8] | [9] | [10] | [17] | [12] | [13] | [14] | [15] | [18]

CC(C)=CC1CC(C)CCO1 (stereo not drawn)
inactive: [1] | [2] | [3] | [16] | [4] | [6] | [19] | [20] | [8] | [10] | [11] | [17] | [13] | [14] | [15] | [18]

O=S(=O)(O)c1ccccc1C=Cc1ccc(-c2ccc(C=Cc3ccccc3S(=O)(=O)O)cc2)cc1
inactive: [1] | [2] | [3] | [16] | [4] | [5] | [20] | [7] | [8] | [9] | [10] | [11] | [17] | [12] | [13] | [14] | [15] | [18]

OCCN(CCO)c1ccccc1
inactive: [1] | [2] | [3] | [16] | [4] | [5] | [19] | [20] | [8] | [9] | [17] | [12] | [13] | [14] | [15] | [18]
